Results from PubChem BioAssay (Tox21).
Results filed as inconclusive are left out. A call without a number means that no potency is given here. Values without a mark were called inactive. Active and inactive are the calls of the source. The call rests on the fitted dose curve.

Test: p53 small molecule agonists, cell-based qHTS assay with human liver microsomes: qHTS cell viability counter screen (AID 1963579); further: nearly all actives have a fitted effect of over 45% in size
Conditions: p53RE-bla HCT-116 viability, ATP luminescence, 16 h, HLM; series mostly up to 66 µM
Excerpt: National Center for Advancing Translational Sciences [NCATS]
Division of Preclinical Innovation [DPI]
U.S. Environmental Protection Agency [EPA]
National Institutes of Environmental Health Sciences [NIEHS]
National Toxicology Program [NTP]
U.S. Food and Drug Administration [FDA]
p53, a tumor suppressor protein, is activated following cellular insult, including DNA damage and other cellular stresses. The activation of p53 regulates cell fate by inducing DNA repair, cell cycle arrest, apoptosis, or cellular senescence. The activation of p53, therefore, is a good indicator of DNA damage and other cellular stresses. […] The activation of the reporter gene under culture conditions can be detected by fluorescence intensity. This cell line was used to screen the Tox21 10K compound library in the condition of presence of human liver microsomes and to identify agonists that activate the p53 signaling pathway after in vitro metabolic activation (Ooka et al., Archive of Toxicology 96:1975-1987, 2022).
Tox21 Assay Protocol Summary:
The p53RE-bla cells were dispensed at 4,000cells/3ul/well in 1536-well black-clear bottom plates. After the assay plates were incubated at 37 C, 5% CO2 incubator for 5 hours, 23 nL of compounds dissolved in DMSO, positive controls or DMSO only was transferred to the assay plate. Following compound addition, 3 uL of human liver microsomes (XenoTech, Kansas City, KS) at final concentration of 0.5 mg/mL and 1uL of B-Nicotinamide adenine dinucleotide 2'-phosphate (NADPH) at final concentration of 0.5 mg/mL were transferred to the assay plate. The plates were incubated at 37 C for 16 hours. 1 uL of LiveBLAzer detection mixture was added to each well and the plates were incubated at room temperature in the dark for 2 h. Fluorescence intensity at 460 and 530 nm emission and 405 nm excitation were measured by an Envision plate reader. For cell viability readout that measures cytotoxicity, 4 ul/well of CellTiter-Glo reagent was added into the assay plates using a Flying Reagent Dispenser. After 30 min incubation at room temperature, the luminescence intensity in the plates was measured using a ViewLux plate reader.
Potency means the concentration at half of the fitted maximal effect.

| Compound | Potency | activity change, negative = cytotoxicity |
| --- | --- | --- |
| Nc1cc(S(=O)(=O)O)ccc1O | inactive |  |
| CC(O)COC(C)(C)C (stereo not given) | inactive |  |
| CC(=O)OCC(=O)[C@@]1(OC(C)=O)[C@@H](C)C[C@H]2[C@@H]3C[C@H](F)C4=CC(=O)C=C[C@]4(C)[C@@]3(F)[C@@H](O)C[C@@]21C | inactive |  |
| C[C@H]1O[C@@H](n2cc(F)c(=O)[nH]c2=O)[C@H](O)[C@@H]1O | inactive |  |
| Nc1ccc(C(=O)NCC(=O)O)cc1 | inactive |  |
| CCCCC(CC)CN1C(=O)C2C3C=CC(C3)C2C1=O (stereo not given) | inactive |  |
| CCCCCCCC[N+](CCCCCCCC)(CCCCCCCC)CCCCCCCC | 18.2 µM (active) |  |
| CCN(CC)CCOC(=O)C(Cc1cccc2ccccc12)CC1CCCO1 (stereo not given) | inactive |  |
| NC(Cc1ccc(Cl)cc1)C(=O)O (stereo not given) |  | -1.01% [at 0.249 µM] |
| CCCCCCCC/C=C\CCCCCCCC(=O)OC[C@@H](O)[C@H]1OC[C@H](O)[C@H]1O | inactive |  |
| COc1ccc(C)cc1[N+](=O)[O-] | inactive |  |
| CCN(C(=O)c1cc(C)cc(OC[C@H](C)Nc2ccncc2)c1)C(C)C | inactive |  |
| Cc1ccnc(N)c1 | inactive |  |
| Cc1cc(C(C)(C)C)c(O)c(C)c1CC1=NCCN1 | inactive |  |
| Cc1cn[nH]c1 | inactive |  |
| C=CC(=O)O | inactive |  |
| CN1CCN(N)CC1 | inactive |  |
| CCCCCCC(=O)OCC | inactive |  |
| COc1cc2[nH]c(=O)[nH]c(=O)c2cc1OC | inactive |  |
| CC(CO)(CO)C(=O)O | inactive |  |

| Compound | Potency | activity change, negative = cytotoxicity |
| --- | --- | --- |
| Cc1c(Cl)cccc1[N+](=O)[O-] | inactive |  |
| Cc1ccc(C)c(N)c1 | inactive |  |
| O=C1c2ccccc2C(=O)C1c1ccc(Br)cc1 | inactive |  |
| CCCCCCCCCOC(=O)c1ccc(O)cc1 | 18 µM (active) |  |
| C#CCN[C@@H]1CCc2ccccc21 | inactive |  |
| CC[C@@H](CO)NCCN[C@@H](CC)CO | inactive |  |
| COC(C)(OC)OC | inactive |  |
| CCCCCCCCCC(=O)OCC | inactive |  |
| CC(=O)OCC(C)C | inactive |  |
| O=C(OCC1(COC(=O)c2cccnc2)CCCC(COC(=O)c2cccnc2)(COC(=O)c2cccnc2)C1O)c1cccnc1 | inactive |  |
| CC1=CC(=O)CC(C)(C)C1(O)/C=C/C(C)=C\C(=O)O (stereo not given) | inactive |  |
| COc1cc2c(cc1OC)-c1cc3ccc(OC)c(OC)c3c[n+]1CC2 | inactive |  |
| C=CCOC(=O)/C=C\C(=O)OCC=C | inactive |  |
| NC(=O)N1c2ccccc2CC(=O)c2ccccc21 | inactive |  |
| O=C(O)c1cccc(-c2noc(-c3ccccc3F)n2)c1 | 15.8 µM (active) |  |
| CC=C(Cl)Cl | inactive |  |
| Cc1c(C(=O)NCCO)[n+](=O)c2ccccc2n1[O-] | inactive |  |
| C=CC(C)(O)CCCC(C)CCCC(C)CCCC(C)C (stereo not given) | inactive |  |
| CC(=O)N(CC(O)CN(C(C)=O)c1c(I)c(C(=O)NCC(O)CO)c(I)c(C(=O)NCC(O)CO)c1I)c1c(I)c(C(=O)NCC(O)CO)c(I)c(C(=O)NCC(O)CO)c1I (stereo not given) | inactive |  |
| CC(C)(C)NCC(O)COc1ccc(NC(=O)NC2CCCCC2)cc1 (stereo not given) | inactive |  |
